# In the supplement of paper PMC9262897, “Low-cost anti-mycobacterial drug discovery using engineered E. coli” (Nature Communications, 2022):
# Counter-ions that a name gives are not always drawn. ± gives the standard deviation of the averaged measurements.
# Tested on: E. coli TESEC Mtb Asd
# Assay: growth (OD600 after 10 h); higher = more growth (less inhibition)
# Details: arabinose induction (level): Low; compound 0.1 mM; raw OD600 reference: median of DMSO wells 0.417, cell-free background 0.041
# Experimental: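 TESEC E. coli strains in which the native enzyme is deleted and replaced by arabinose-inducible Mtb Asd, DapB, CysH or TrpD, each grown in its selective medium. Strains were screened against the Prestwick library at 0.1 mM and 1% DMSO in 384-well format at low and high arabinose induction. Growth is read as OD600 after 10 h in triplicate.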
row,SMILES,growth
1,CCCCN(CCCC)CCC(O)c1cc2c(Cl)cc(Cl)cc2c2cc(C(F)(F)F)ccc12 (centres undefined) [Halofantrine hydrochloride],0.457 ± 0.054
2,CO[C@@H]1[C@@H](O[C@@H]2O[C@H](C)[C@@H](O[C@H]3C[C@@](C)(O)[C@@H](OC(=O)CC(C)C)[C@H](C)O3)[C@H](N(C)C)[C@H]2O)[C@@H](CC=O)C[C@@H](C)[C@@H](O)/C=C/C=C/C[C@@H](C)OC(=O)C[C@H]1OC(C)=O [Josamycin],0.0594 ± 0.0064
3,Cc1ccccc1C(OCCN(C)C)c1ccccc1 (centres undefined) [Orphenadrine hydrochloride],0.383 ± 0.063
4,O=C(NCC1CCCCN1)c1cc(OCC(F)(F)F)ccc1OCC(F)(F)F (centres undefined) [Flecainide acetate],0.42 ± 0.091
5,C[C@]12CC[C@@H]3c4ccc(O)cc4C[C@@H](CCCCCCCCC[S+]([O-])CCCC(F)(F)C(F)(F)F)[C@H]3[C@@H]1CC[C@@H]2O (some centres undefined) [Fulvestrant],0.415 ± 0.041
6,CN1CCN(CC(=O)N2c3ccccc3C(=O)Nc3cccnc32)CC1 [Pirenzepine dihydrochloride],0.418 ± 0.034
7,CCCCC(=O)N(Cc1ccc(-c2ccccc2-c2nnn[nH]2)cc1)[C@H](C(=O)O)C(C)C [Valsartan],0.396 ± 0.047
8,CCOc1ccccc1OCC1CNCCO1 (centres undefined) [Viloxazine hydrochloride],0.386 ± 0.012
9,Cc1nc2n(c(=O)c1CCN1CCC(c3noc4cc(F)ccc34)CC1)CCCC2 [Risperidone],0.315 ± 0.073
10,C=C1C(=O)O[C@H]2[C@H]1CC/C(C)=C/CC[C@@]1(C)O[C@@H]21 [Parthenolide],0.269 ± 0.036
11,CC(C(O)c1ccc(O)cc1)N1CCC(Cc2ccccc2)CC1 (centres undefined) [Ifenprodil tartrate],0.427 ± 0.028
12,O=C(c1ccc(F)cc1)C1CCN(CCn2c(=O)[nH]c3ccccc3c2=O)CC1 [Ketanserin tartrate hydrate],0.393 ± 0.039
13,COc1cc2nc(N(C)CCCNC(=O)C3CCCO3)nc(N)c2cc1OC (centres undefined) [Alfuzosin hydrochloride],0.361 ± 0.029
14,CN(C)C(=O)C(CCN1CCC(O)(c2ccc(Cl)cc2)CC1)(c1ccccc1)c1ccccc1 [Loperamide hydrochloride],0.0487 ± 0.00055
15,CNCCC=C1c2ccccc2C=Cc2ccccc21 [Norcyclobenzaprine],0.238 ± 0.036
16,O=S(=O)(O)c1cc(O)ccc1O [Ethamsylate],0.391 ± 0.0046
17,N[C@@H]1CONC1=O [D-cycloserine],0.354 ± 0.081
18,Clc1ccc(CO/N=C(\Cn2ccnc2)c2ccc(Cl)cc2Cl)c(Cl)c1 [Oxiconazole Nitrate],0.0577 ± 0.0051
19,COc1cc(NS(=O)(=O)c2ccc(N)cc2)ncn1 [Sulfamonomethoxine],0.413 ± 0.018
20,C[C@@H]1NC(=O)NC1=O [Methylhydantoin-5-(L)],0.44 ± 0.036

row,SMILES,growth
1,Cn1c(=O)c2c(ncn2CC(=O)O)n(C)c1=O [Acefylline],0.433 ± 0.014
2,CCC(=O)O[C@]1(C(=O)SCF)[C@H](C)C[C@H]2[C@@H]3C[C@H](F)C4=CC(=O)C=C[C@]4(C)[C@@]3(F)[C@@H](O)C[C@@]21C [Fluticasone propionate],0.36 ± 0.046
3,Cn1c(=O)c2c(ncn2CCO)n(C)c1=O [Etofylline],0.425 ± 0.033
4,CCOC(=O)[C@H](CCc1ccccc1)N[C@@H](C)C(=O)N1CCC[C@H]1C(=O)O [Enalapril maleate],0.373 ± 0.067
5,CCC[C@@H]1C[C@@H](C(=O)N[C@@H]([C@H]2O[C@H](SC)[C@H](O)[C@@H](O)[C@H]2O)[C@@H](C)O)N(C)C1 [Lincomycin hydrochloride],0.204 ± 0.02
6,CC(C)(C)NC[C@H](O)COc1nsnc1N1CCOCC1 [Timolol maleate salt],0.432 ± 0.019
7,CC(C)NCC(O)COc1ccc(COCCOC(C)C)cc1 (centres undefined) [Bisoprolol fumarate],0.467 ± 0.07
8,c1ccc2c(CC3=NCCN3)cccc2c1 [Naphazoline hydrochloride],0.333 ± 0.048
9,CC(=O)OCC(=O)[C@@]1(O)CC[C@H]2[C@@H]3CCC4=CC(=O)CC[C@]4(C)[C@@]3(F)[C@@H](O)C[C@@]21C [Fludrocortisone acetate],0.37 ± 0.092
10,O=P(O)(O)C(O)(Cn1ccnc1)P(=O)(O)O [Zoledronic acid hydrate],0.357 ± 0.034
11,Cc1c(N(C)C)c(=O)n(-c2ccccc2)n1C [Amidopyrine],0.41 ± 0.042
12,C=C1/C(=C\C=C2/CCC[C@]3(C)[C@@H]([C@H](C)/C=C/[C@@H](O)C4CC4)CC[C@@H]23)C[C@@H](O)C[C@@H]1O [Calcipotriene],0.0613 ± 0.0049
13,NS(=O)(=O)c1cc2c(cc1Cl)N=CNS2(=O)=O [Chlorothiazide],0.447 ± 0.045
14,CN(C)CCc1c[nH]c2ccc(Cn3cncn3)cc12 [Rizatriptan benzoate],0.417 ± 0.051
15,Nc1ncn(C2OC(CO)C(O)C2O)c(=O)n1 (centres undefined) [Azacytidine-5],0.192 ± 0.065
16,CC(=O)N[C@@H](CC(=O)N[C@@H](CCC(=O)O)C(=O)O)C(=O)O [Spaglumic acid],0.426 ± 0.026
17,Cc1c(NC(=O)c2cccnc2)c(=O)n(-c2ccccc2)n1C [Nifenazone],0.411 ± 0.1
18,Cc1ccnc2c1NC(=O)c1cccnc1N2C1CC1 [Nevirapine],0.391 ± 0.053
19,CC(C)NCC(O)COc1ccc(CCOCC2CC2)cc1 (centres undefined) [Betaxolol hydrochloride],0.359 ± 0.069
